# Reference: PubChem BioAssay AID504834 (National Center for Advancing Translational Sciences (NCATS), 2011)
# Hit rate of the full screen: of about 320,000 compounds, about 22,000 (6.9%) were called active. About 27% were inconclusive and are not listed. The full list was thinned out, with actives kept by preference. A number with no mark means an inactive call. Calls follow the shape of the dose curve; as a rule, active = well fitted inhibition curve with a large enough effect; inconclusive = small, poorly fitted or top-dose-only effect, or another doubt; inactive = no such curve, though single readings can be large or run the other way.
# Assay: Primary qHTS for delayed death inhibitors of the malarial parasite plastid, 96 hour incubation
# Conditions: P. falciparum luciferase reporter growth; series mostly up to 28.7 µM; activity change, negative = inhibition: at the top concentration
# Description: The goal of this screen is to discover new antimalarial compounds that act by inhibiting the development of the apicoplast in the malarial parasite Plasmodium falciparum. The biochemical processes that make this organelle essential for erythrocytic stage parasites are not well understood. However, antibiotics such as azithromycin and tetracycline, which target the apicoplast translational machinery, have a potent antimalarial effect.
# We have developed a cell-based assay that measures parasite growth based on the expression of an integrated copy of a firefly luciferase reporter. To detect small molecules that cause this "delayed death" phenotype, erythrocytes infected with the luciferase-expressing parasites were incubated with compounds for either one or two generations, corresponding to 48 and 96 hours, respectively. Compounds that inhibit parasite growth in the second generation, but not the first, should be enriched in antimalarials that target the apicoplast. Growth inhibition is detected by a decrease in luciferase activity.
# Assay Provider: David Fidock and Eric Ekland, Columbia University
# Keywords: NIH Roadmap, MLPCN, MLI, MLSMR, qHTS, NCGC, qHTS, malaria, luciferase, viability
# Four microliters of infected erythrocytes (2% hematocrit, 0.05% parasitemia final concentration) in culture medium were dispensed and the plates incubated for 96 hours at 37 C in 5% CO2. Two microliters of luciferase detection reagent was added and luminescence was detected by a ViewLux (PerkinElmer) reader.
# % is scaled to controls: 0 for no effect and ±100 for the full control effect; potency is read from the fitted curve at half-maximal effect.
SMILES,"activity change, negative = inhibition",Potency
Cc1c(C=O)c2ccccc2n1CCOc1ccccc1,13.8%,
Cc1cc([N+](=O)[O-])ccc1NC1CCCC1,33.7%,
COc1ccccc1NS(=O)(=O)c1ccc(C(=O)N2CCN(c3ccccc3O)CC2)cc1,,11.7 µM (active)
COc1ccc(-c2oc3ncnc(NCCCO)c3c2-c2ccc(OC)cc2)cc1,,2.08 µM (active)
O=C(Nc1cc(S(=O)(=O)N2CCOCC2)ccc1OCC(F)(F)F)c1ccc(N2CCCC2=O)cc1,-11%,
CC1CCN(CCC(=O)Nc2ccccc2)CC1,-26.8%,
COc1ccc(CNS(=O)(=O)c2ccc(-c3cnc(C4CC4)o3)cc2)cc1,,10.4 µM (active)
O=C(C1CCN(Cc2ccc(Cl)cc2)CC1)N1CCN(Cc2ccc3c(c2)OCO3)CC1,4.83%,
CC(C)CC(CCc1ccccc1)OS(N)(=O)=O (centres undefined),30.1%,
O=C(Cc1cccs1)NCc1cccc(C(F)(F)F)c1,12.6%,
CC(C)c1cc(C(=O)N/N=C/C(Br)=C/c2ccccc2)n[nH]1,,3.29 µM (active)
CC(C)c1ccc(NC(=O)COC(=O)c2ccc(CN3CCCC3=O)cc2)cc1,0%,
COc1ccccc1CCC(=O)OCC(=O)N1CCN(S(=O)(=O)c2ccc(C)cc2C)CC1,3.54%,
COc1ccc(Cl)cc1S(=O)(=O)Nc1cccc(C(=O)O)c1,,10.4 µM (active)
NS(=O)(=O)c1ccc(CCNS(=O)(=O)c2cccc3cccnc23)cc1,,1.17 µM (active)
O=C(Oc1ccc(Br)cc1)c1cccnc1,30.1%,
O=C1CCC(C(=O)N2CCC(O)(c3ccccc3)CC2)CN1CCc1ccccc1 (centres undefined),31.1%,
CN(C1CCS(=O)(=O)C1)S(=O)(=O)c1ccc2ccccc2c1 (centres undefined),17.6%,
Cc1ccccc1OCC(=O)NNC(=O)c1ccc(-n2cncn2)c([N+](=O)[O-])c1,23.3%,
Cn1c(N2CCOCC2)c(C=O)c2ccccc21,4.33%,
Cc1ccc(CNC(=O)CCN2C(=O)[C@@H]3Cc4ccccc4CN3C2=O)cc1,-24.8%,
CCOc1c(Nc2cccc(Cl)c2)c(=O)c1=O,,11.7 µM (active)
Cn1c(=O)c2c(nc(Br)n2CCSc2nc3ccccc3o2)n(C)c1=O,21.3%,
NC(=O)C1CCN(C(=O)c2cn(-c3ccccc3)nc2-c2cccnc2)CC1,34.6%,
CS(=O)(=O)C1=NN2C(=N)/C(=C\c3ccc(OCCOc4ccccc4)cc3)C(=O)N=C2S1,325%,
COc1ccc(-c2c3c(=O)n(C)c(=O)n(C)c3cn2-c2cccc(OC)c2)cc1,13.8%,
O=C(NCCCN1CCOCC1)c1ccc(N2CCCC2)c([N+](=O)[O-])c1,486%,
CSc1ccc(Cl)c(C(=O)OCC(=O)N2CCNC2=O)c1,-21.6%,
O=C1c2oc3ccc(Br)cc3c(=O)c2C(c2cccc(F)c2)N1CCO (centres undefined),61.8%,
